Test results as given in PubChem BioAssay AID1159580 (chemical genetic matrix, 2015).
In all, about 5,500 compounds went through this assay and about 2,000 (36%) were called active. About 18% were inconclusive and are not listed. Cut-off read from the data, not from the text of the source: active = normalized growth mostly below about 0.91 (no sharp cut-off); inconclusive = no clear call, values can overlap the other calls; inactive = mostly above about 0.92. This is one part of the list.

Assay: chemical genetic growth profiling, strain panel (AID 1159580);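 note: tested at 20 µM; growth read once vehicle control cultures reached saturation at 30 °C; 1 = growth at the plate median or of vehicle wells; lower values mean less growth of the strain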
Settings: S. cerevisiae deletion strains, growth OD

Measured: normalized growth

O=C(Cc1cccs1)NC1C(=O)N2C(C(=O)[O-])=C(C[n+]3ccccc3)CSC12 (stereo unspecified)
inactive: locus YAL013W, strain DEP1, stronger effect = lower value 1.01 | locus YAL021C, strain ccr4, stronger effect = lower value 0.966 | locus YAL026C, strain drs2, stronger effect = lower value 0.989 | locus YAL030W, strain snc1, stronger effect = lower value 0.994 | locus YBL061C, strain skt5, stronger effect = lower value 0.995 | locus YBR009C, strain hhf1, stronger effect = lower value 0.981 | locus YBR021W, strain FUR4, stronger effect = lower value 1 | locus YBR023C, strain chs3, stronger effect = lower value 0.993 | locus YBR171W, strain sec66, stronger effect = lower value 0.975 | locus YBR229C, strain ROT2, stronger effect = lower value 0.99 | locus YBR231C, strain swc5, stronger effect = lower value 0.985 | locus YBR279W, strain paf1, stronger effect = lower value 0.996 | locus YCL011C, strain gbp2, stronger effect = lower value 0.997 | locus YCL016C, strain dcc1, stronger effect = lower value 0.991 | locus YCL029C, strain bik1, stronger effect = lower value 1 | locus YCL069W, strain vba3, stronger effect = lower value 0.991 | locus YCR088W, strain abp1, stronger effect = lower value 0.982 | locus YDL005C, strain med2, stronger effect = lower value 0.968 | locus YDL035C, strain GPR1, stronger effect = lower value 0.998 | locus YDL040C, strain nat1, stronger effect = lower value 0.983 | locus YDL074C, strain BRE1, stronger effect = lower value 1.01 | locus YDL101C, strain DUN1, stronger effect = lower value 1.02 | locus YDL134C, strain PPH21, stronger effect = lower value 1 | locus YDL185W, strain tfp1, stronger effect = lower value 0.991 | locus YDL192W, strain arf1, stronger effect = lower value 0.992 | locus YDR001C, strain nth1, stronger effect = lower value 0.996 | locus YDR069C, strain doa4, stronger effect = lower value 0.964 | locus YDR101C, strain arx1, stronger effect = lower value 1.01 | locus YDR137W, strain rgp1, stronger effect = lower value 0.988 | locus YDR159W, strain sac3, stronger effect = lower value 0.962 | locus YDR162C, strain NBP2, stronger effect = lower value 1.01 | locus YDR195W, strain ref2 1.01 | locus YDR297W, strain sur2, stronger effect = lower value 0.989 | locus YDR318W, strain mcm21, stronger effect = lower value 0.998 | locus YDR334W, strain swr1, stronger effect = lower value 0.993 | locus YDR335W, strain msn5, stronger effect = lower value 0.996 | locus YDR388W, stronger effect = lower value 0.99 | locus YDR392W, strain spt3, stronger effect = lower value 0.994 | locus YDR502C, strain sam2, stronger effect = lower value 0.985 | locus YEL003W, strain gim4, stronger effect = lower value 0.969 | locus YEL037C, strain rad23, stronger effect = lower value 1 | locus YEL061C, strain CIN8 (second series), stronger effect = lower value 1 | locus YEL061C, strain CIN8, stronger effect = lower value 1.01 | locus YER015W, strain faa2, stronger effect = lower value 0.983 | locus YER016W, strain bim1, stronger effect = lower value 0.983 | locus YER110C, stronger effect = lower value 0.992 | locus YER111C, strain swi4, stronger effect = lower value 0.96 | locus YER155C, strain BEM2 (second series), stronger effect = lower value 0.987 | locus YER155C, strain BEM2, stronger effect = lower value 1 | locus YER167W, strain BCK2, stronger effect = lower value 0.991 | locus YFR010W, strain ubp6, stronger effect = lower value 0.986 | locus YGL078C, strain dbp3, stronger effect = lower value 0.99 | locus YGL086W, strain mad1, stronger effect = lower value 0.999 | locus YGL167C, strain pmr1, stronger effect = lower value 0.985 | locus YGL173C, strain kem1, stronger effect = lower value 0.982 | locus YGL227W, strain vid30, stronger effect = lower value 0.979 | locus YGL240W, strain doc1, stronger effect = lower value 0.956 | locus YGL248W, strain PDE1, stronger effect = lower value 1.02 | locus YGL253W, strain hxk2, stronger effect = lower value 0.999 | locus YGR135W, strain pre9, stronger effect = lower value 0.978 | locus YGR252W, strain gcn5, stronger effect = lower value 0.941 | locus YHR013C, strain ard1, stronger effect = lower value 0.981 | locus YHR027C, strain rpn1, stronger effect = lower value 0.991 | locus YHR030C, strain SLT2, stronger effect = lower value 1.01 | locus YHR079C, strain IRE1 (second series), stronger effect = lower value 0.996 | locus YHR094C, strain hxt1, stronger effect = lower value 0.998 | locus YHR129C, strain ARP1, stronger effect = lower value 1.01 | locus YHR142W, strain chs7, stronger effect = lower value 0.963 | locus YHR200W, strain rpn10, stronger effect = lower value 0.994 | locus YIL066C, strain RNR3, stronger effect = lower value 1.02 | locus YIL073C, strain SPO22, stronger effect = lower value 1.09 | locus YIL125W, strain kgd1, stronger effect = lower value 0.999 | locus YIR030C, strain dcg1, stronger effect = lower value 1.01 | locus YJL092W, strain hpr5, stronger effect = lower value 0.986 | locus YJL095W, strain BCK1 (second series), stronger effect = lower value 0.961 | locus YJL095W, strain BCK1, stronger effect = lower value 1.03 | locus YJL115W, strain asf1, stronger effect = lower value 0.981 | locus YJL129C, strain trk1, stronger effect = lower value 0.99 | locus YJL134W, strain LCB3, stronger effect = lower value 1 | locus YJL154C, strain vps35, stronger effect = lower value 0.983 | locus YJL164C, strain tpk1, stronger effect = lower value 0.985 | locus YJL166W, strain qcr8, stronger effect = lower value 0.979 | locus YJL168C, strain set2, stronger effect = lower value 0.994 | locus YJL187C, strain SWE1 (second series), stronger effect = lower value 1.01 | locus YJL187C, strain SWE1, stronger effect = lower value 0.978 | locus YJR043C, strain POL32, stronger effect = lower value 1.01
